Reference: PubChem BioAssay (NCATS)
Inconclusive results are not listed. For some of these results: Results with a measured potency or affinity are listed apart. The source made the active and inactive calls.

Tests used:
[1] = Ebola virus entry assay, blue channel fluorescence
[2] = Ebola virus entry assay, green fluorescence channel
[3] = Ebola virus entry assay, blue channel fluorescence; remark: listed apart in the source
[4] = qHTS Assay for Identifying Gametocytocidal Compounds (AID 743244; active means well fitted curve in the direction sought with a large enough effect;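 further: on the % scale 0 is the no-effect control and ±100 the full control effect; actives lower the fluorescent signal which means gametocytes are killed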); conditions: P. falciparum 3D7 stage III-V gametocytes, alamarBlue, 72 h; max response: active compounds read low
Procedure, shortened: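 Stage III–V gametocytes of P. falciparum 3D7 were seeded at 20,000 cells/well onto pre-dispensed compounds. After 72 h, 37 °C, 5% CO2, alamarBlue was added for another 24 h.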

[5] = Ebola virus entry assay, ratio channel readout
[6] = Ebola virus entry assay, ratio channel

Measured: max response

CC(O)(P(=O)(O)O)P(=O)(O)O
inactive: [1] | [2] | [3]

Cc1nnc2n1-c1ccc(Cl)cc1C(c1ccccc1)=NC2
inactive: [4] 35.3% | [1] | [2] | [5]

Nc1nc(/C(=C/CC(=O)O)C(=O)N[C@@H]2C(=O)N3C(C(=O)O)=CCS[C@H]23)cs1
inactive: [2] | [5]

CCOC(=O)[C@H](CCc1ccccc1)N[C@@H](C)C(=O)N1[C@H](C(=O)O)C[C@H]2CCCC[C@@H]21
inactive: [2] | [5]

CO[C@@]1(NC(=O)Cc2cccs2)C(=O)N2C(C(=O)O)=C(COC(N)=O)CS[C@@H]21
inactive: [2] | [5] | [3] | [6]

O=C1CN=C(c2ccccc2)c2cc([N+](=O)[O-])ccc2N1
inactive: [4] 13.6% | [2] | [5] | [3] | [6]

CN1C(=O)CC(=O)N(c2ccccc2)c2cc(Cl)ccc21
inactive: [4] 16.1% | [1] | [2] | [5]

CCOc1cc(CC(=O)N[C@@H](CC(C)C)c2ccccc2N2CCCCC2)ccc1C(=O)O
inactive: [2] | [5]

CC(C=CC1=C(C)CCCC1(C)C)=CC=CC(C)=CC(=O)O
inactive: [1] | [5]
